Records with an inconclusive call do not appear. Calls of active or inactive are those of the source. Rule for the calls: active = hit-call score of the fitted dose curve at least 0.9, where 1 is the maximum; inconclusive = response in the unintended direction; inactive = score below 0.9.
Tests used:
[1] = target: rat Gamma-Aminobutyric Acid Type B Receptor (GABBR), Gabbr1 (gene 81657) (UniProt Q9Z0U4); assay: NVS_GPCR_rGABBR: NovaScreen (NVS) G Protein-Coupled Receptor Assay for rat Gamma-Aminobutyric Acid Type B Receptor (GABBR) (AID 2283301)
rat Gamma-Aminobutyric Acid Type B Receptor (GABBR), Gabbr1 (gene 81657), sequence (Q9Z0U4 whole entry, looked up): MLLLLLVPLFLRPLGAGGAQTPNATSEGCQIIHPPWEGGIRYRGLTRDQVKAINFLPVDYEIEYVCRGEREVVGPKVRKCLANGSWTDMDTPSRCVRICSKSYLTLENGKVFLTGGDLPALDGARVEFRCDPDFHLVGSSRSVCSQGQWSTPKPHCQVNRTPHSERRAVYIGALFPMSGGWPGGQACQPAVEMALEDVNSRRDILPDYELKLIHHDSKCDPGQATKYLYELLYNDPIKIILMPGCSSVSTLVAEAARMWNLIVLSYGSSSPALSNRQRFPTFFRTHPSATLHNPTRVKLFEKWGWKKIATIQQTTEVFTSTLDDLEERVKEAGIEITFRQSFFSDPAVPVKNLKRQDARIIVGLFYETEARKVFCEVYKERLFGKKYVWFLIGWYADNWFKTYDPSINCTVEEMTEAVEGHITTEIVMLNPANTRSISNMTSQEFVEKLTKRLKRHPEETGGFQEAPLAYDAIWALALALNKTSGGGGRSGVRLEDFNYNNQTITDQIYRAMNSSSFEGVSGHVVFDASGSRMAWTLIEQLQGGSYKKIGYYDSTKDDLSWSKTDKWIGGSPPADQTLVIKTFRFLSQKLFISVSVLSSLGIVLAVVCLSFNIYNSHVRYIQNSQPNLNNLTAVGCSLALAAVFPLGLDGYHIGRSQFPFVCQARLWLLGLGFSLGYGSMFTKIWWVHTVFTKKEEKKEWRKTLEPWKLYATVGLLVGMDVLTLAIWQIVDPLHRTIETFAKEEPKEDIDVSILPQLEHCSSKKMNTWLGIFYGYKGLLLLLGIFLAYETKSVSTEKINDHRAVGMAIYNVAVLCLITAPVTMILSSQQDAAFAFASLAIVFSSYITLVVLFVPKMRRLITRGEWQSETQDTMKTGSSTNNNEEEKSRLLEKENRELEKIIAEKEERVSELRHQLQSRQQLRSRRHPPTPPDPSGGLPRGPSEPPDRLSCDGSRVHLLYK
Procedure, shortened: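 Rat cortical membrane preparation, competitive radioligand binding for 1 h with filtration and scintillation readout. Actives from duplicate single-point 25 uM screening proceeded to concentration series with 50 uM top concentration.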

[2] = target: rat Adrenergic Receptor, Beta (Adrb), Non-selective Binding, Adrb1 (gene 24925) (UniProt P18090); assay: NVS_GPCR_rAdrb_NonSelective: NovaScreen (NVS) G Protein-Coupled Receptor Assay for rat Adrenergic Receptor, Beta (Adrb), Non-selective Binding (AID 2283298)
rat Adrenergic Receptor, Beta (Adrb), Non-selective Binding, Adrb1 (gene 24925), sequence (P18090 whole entry, looked up): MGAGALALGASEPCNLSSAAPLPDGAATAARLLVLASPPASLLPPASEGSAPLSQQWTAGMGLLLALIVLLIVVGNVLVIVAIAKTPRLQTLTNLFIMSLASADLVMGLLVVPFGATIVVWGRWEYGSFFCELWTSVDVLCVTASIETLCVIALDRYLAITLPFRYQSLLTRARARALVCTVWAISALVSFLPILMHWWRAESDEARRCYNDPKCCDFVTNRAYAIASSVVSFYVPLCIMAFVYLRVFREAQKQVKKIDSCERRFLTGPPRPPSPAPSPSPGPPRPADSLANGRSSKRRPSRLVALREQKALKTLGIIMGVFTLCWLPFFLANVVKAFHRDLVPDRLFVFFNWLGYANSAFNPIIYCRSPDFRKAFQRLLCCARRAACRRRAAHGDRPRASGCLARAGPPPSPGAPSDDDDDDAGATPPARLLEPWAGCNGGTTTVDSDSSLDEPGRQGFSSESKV
Procedure, shortened: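 Rat cortical membranes incubated 1 h with beta-adrenergic radioligand and test chemical; bound ligand measured by filtration and scintillation counting. Screen at 25 uM duplicate, then concentration series with 50 uM maximum; loss of signal versus DMSO.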

[3] = target: human Opioid Receptor Mu (Opiate Mu), OPRM1 (gene 4988) (UniProt P35372); assay: NVS_GPCR_hOpiate_mu: NovaScreen (NVS) G Protein-Coupled Receptor Assay for human Opioid Receptor Mu (Opiate Mu) (AID 2283290);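 note: hits lower bound tracer signal versus DMSO meaning displacement of the ligand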
human Opioid Receptor Mu (Opiate Mu), OPRM1 (gene 4988), sequence (P35372 whole entry, looked up): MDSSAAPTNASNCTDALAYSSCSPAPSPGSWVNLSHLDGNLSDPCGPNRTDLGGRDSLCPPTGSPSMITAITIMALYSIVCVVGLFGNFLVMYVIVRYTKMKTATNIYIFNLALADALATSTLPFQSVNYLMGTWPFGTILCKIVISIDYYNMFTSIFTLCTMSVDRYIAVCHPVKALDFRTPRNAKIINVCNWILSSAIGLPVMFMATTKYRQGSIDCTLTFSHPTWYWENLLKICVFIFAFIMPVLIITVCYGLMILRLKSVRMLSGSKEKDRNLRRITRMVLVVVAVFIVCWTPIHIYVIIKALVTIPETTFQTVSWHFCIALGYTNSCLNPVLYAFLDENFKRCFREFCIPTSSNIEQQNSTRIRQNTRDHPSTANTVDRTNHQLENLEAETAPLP
Procedure, shortened: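 Primary screen in duplicate at 25 uM, with actives followed in concentration series. CHO-derived receptor membranes, cell-free; bound radioligand read by scintillation counting after filtration at 2.5 h, decrease scored against DMSO.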

[4] = system: 5-hydroxytryptamine receptor 2C (pig); assay: NVS_GPCR_p5HT2C: NovaScreen (NVS) G Protein-Coupled Receptor Assay for pig Serotonin, 5-Hydroxytryptamine Receptor 2C (5HT2C) (AID 2283288)
Procedure, shortened: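 Radioligand displacement on membranes from pig choroid plexus, detected by filter scintillation counting after 1 h. Tested first at a single 25 uM in duplicate, then in concentration-response for actives; DMSO served as baseline.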

[5] = system: rabbit Platelet Activating Factor Receptor (PAF), gene 100354046; assay: NVS_GPCR_rabPAF: NovaScreen (NVS) G Protein-Coupled Receptor Assay for rabbit Platelet Activating Factor Receptor (PAF) (AID 2283287)
Procedure, shortened: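 Rabbit platelet membrane preparation; radioligand displacement read by filter-based scintillation counting 1 h after dosing, loss of signal versus DMSO. Primary screen in duplicate at 25 uM, actives followed up in concentration series.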

[6] = system: rat Adrenergic, Alpha 1B Receptor (Adra1B), gene 24173; assay: NVS_GPCR_rAdra1B: NovaScreen (NVS) G Protein-Coupled Receptor Assay for rat Adrenergic, Alpha 1B Receptor (Adra1B) (AID 2283297)
Procedure, shortened: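 Filter-binding radioligand competition on membranes from rat liver, read after 1 h by scintillation counting. Single-concentration duplicate screen at 25 uM, followed by concentration-response on actives, normalised to DMSO.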

[7] = target: rat Opioid Receptor, Non-selective Sodium (Na+) Binding, Oprm1 (gene 25601) (UniProt P33535); assay: NVS_GPCR_rOpiate_NonSelectiveNa: NovaScreen (NVS) G Protein-Coupled Receptor Assay for rat Opioid Receptor, Non-selective Sodium (Na+) Binding (AID 2283311)
rat Opioid Receptor, Non-selective Sodium (Na+) Binding, Oprm1 (gene 25601), sequence (P33535 whole entry, looked up): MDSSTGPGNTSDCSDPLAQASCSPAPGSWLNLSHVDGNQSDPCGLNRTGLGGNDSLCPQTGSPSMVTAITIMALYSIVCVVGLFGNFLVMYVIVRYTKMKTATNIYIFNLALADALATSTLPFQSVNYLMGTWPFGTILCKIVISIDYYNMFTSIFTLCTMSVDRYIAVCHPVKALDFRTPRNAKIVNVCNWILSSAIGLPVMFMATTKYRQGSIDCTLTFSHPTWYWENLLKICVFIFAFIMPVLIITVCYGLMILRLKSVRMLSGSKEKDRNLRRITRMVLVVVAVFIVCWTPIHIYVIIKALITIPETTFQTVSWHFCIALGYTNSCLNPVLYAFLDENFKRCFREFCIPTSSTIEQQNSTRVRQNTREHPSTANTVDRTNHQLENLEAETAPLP
Procedure, shortened: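 Filtration radioligand binding on rat forebrain membrane preparations, read 1.5 h after dosing. Single-concentration 25 µM primary screen in duplicate, followed by singleton concentration series to 50 µM max for actives; DMSO baseline.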

[8] = target: rat Adrenergic, Alpha 1, Non-selective Receptor (Adra1), Adra1a (gene 29412) (UniProt P43140); assay: NVS_GPCR_rAdra1_NonSelective: NovaScreen (NVS) G Protein-Coupled Receptor Assay for rat Adrenergic, Alpha 1, Non-selective Receptor (Adra1) (AID 2283289)
rat Adrenergic, Alpha 1, Non-selective Receptor (Adra1), Adra1a (gene 29412), sequence (P43140 whole entry, looked up): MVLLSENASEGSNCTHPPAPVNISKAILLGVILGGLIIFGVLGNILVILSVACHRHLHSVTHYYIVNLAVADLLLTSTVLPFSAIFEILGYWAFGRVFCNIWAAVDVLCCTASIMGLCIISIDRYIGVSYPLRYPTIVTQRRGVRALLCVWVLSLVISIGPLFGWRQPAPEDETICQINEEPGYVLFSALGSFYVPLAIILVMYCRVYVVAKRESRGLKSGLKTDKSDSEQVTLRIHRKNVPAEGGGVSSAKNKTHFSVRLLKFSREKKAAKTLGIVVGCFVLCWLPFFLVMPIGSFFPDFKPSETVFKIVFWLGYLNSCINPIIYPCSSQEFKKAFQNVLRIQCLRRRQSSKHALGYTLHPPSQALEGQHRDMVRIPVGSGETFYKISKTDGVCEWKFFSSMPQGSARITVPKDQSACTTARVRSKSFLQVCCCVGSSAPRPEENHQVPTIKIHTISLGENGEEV
Procedure, shortened: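 Chemicals first screened in duplicate at 25 uM, then actives tested in concentration series up to 50 uM. Binding measured as displacement of radioligand from rat forebrain membrane receptors, 1 h, filtration with scintillation readout; DMSO baseline.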

[9] = target: rat Adrenergic, Alpha 1A Receptor (Adra1A), Adra1a (gene 29412) (UniProt P43140); assay: NVS_GPCR_rAdra1A: NovaScreen (NVS) G Protein-Coupled Receptor Assay for rat Adrenergic, Alpha 1A Receptor (Adra1A) (AID 2283296)
rat Adrenergic, Alpha 1A Receptor (Adra1A), Adra1a (gene 29412), sequence (P43140 whole entry, looked up): as above
Procedure, shortened: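 Filter radiodetection after 1 h competitive binding on CEC-pretreated rat cortical membranes. Duplicate single-point screening at 25 uM; active chemicals retested across concentration series.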

[10] = target: rat Glutamate Metabotropic Receptor 5 (MGluR5), Grm5 (gene 24418) (UniProt P31424); assay: NVS_GPCR_rmMGluR5: NovaScreen (NVS) G Protein-Coupled Receptor Assay for rat Glutamate Metabotropic Receptor 5 (MGluR5) (AID 2283307)
Procedure, shortened: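 Compounds first screened in duplicate at 25 uM, then in concentration series up to 50 uM if over threshold. Radioligand displacement on rat whole-brain membranes, filtration and scintillation counting after 1.5 h; binding loss relative to DMSO.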

[11] = target: rat Serotonin, 5-Hydroxytryptamine Receptor 1 (5HT1), Non-Selective Binding, Htr1a (gene 24473) (UniProt P19327); assay: NVS_GPCR_r5HT1_NonSelective: NovaScreen (NVS) G Protein-Coupled Receptor Assay for rat Serotonin, 5-Hydroxytryptamine Receptor 1 (5HT1), Non-Selective Binding (AID 2283286)
Procedure, shortened: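 Binding of a radioligand to rat cortex membranes is read by filtration and scintillation counting after 1 h. Compounds were screened at 25 uM in duplicate. Actives were then titrated to a top of 50 uM. DMSO is the baseline.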

[12] = target: rat Adrenergic Receptor, Alpha 2 (Adra2), Non-selective Binding, Adra2a (gene 25083) (UniProt P22909); assay: NVS_GPCR_rAdra2_NonSelective: NovaScreen (NVS) G Protein-Coupled Receptor Assay for rat Adrenergic Receptor, Alpha 2 (Adra2), Non-selective Binding (AID 2283299)
Procedure, shortened: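 Filter-based scintillation counting of radioligand binding to rat cortical membrane receptors, measured 1.25 hours post-dosing; loss of signal versus DMSO indicates displacement. Initial single-concentration duplicate at 25 uM, then concentration series.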

Adra2b (gene 24174) = Adra2b (gene 24174) (UniProt P19328); assay: NVS_GPCR_rmAdra2B: NovaScreen (NVS) G Protein-Coupled Receptor Assay for hybird cells Adrenergic, Alpha 2B Receptor (Adra2B) (AID 2283306)
Adra2b (gene 24174), sequence (P19328 whole entry, looked up): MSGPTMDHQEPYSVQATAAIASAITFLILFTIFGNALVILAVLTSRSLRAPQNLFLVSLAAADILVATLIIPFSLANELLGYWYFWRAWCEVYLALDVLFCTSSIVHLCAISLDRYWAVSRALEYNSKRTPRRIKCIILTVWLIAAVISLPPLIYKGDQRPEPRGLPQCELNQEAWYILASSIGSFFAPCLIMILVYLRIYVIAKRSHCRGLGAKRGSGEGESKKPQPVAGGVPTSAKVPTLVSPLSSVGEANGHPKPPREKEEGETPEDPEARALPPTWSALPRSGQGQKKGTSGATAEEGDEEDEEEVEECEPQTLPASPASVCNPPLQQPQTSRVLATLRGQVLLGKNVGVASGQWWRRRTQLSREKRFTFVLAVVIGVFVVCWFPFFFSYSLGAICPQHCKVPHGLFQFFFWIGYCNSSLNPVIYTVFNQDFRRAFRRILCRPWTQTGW
Procedure, shortened: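 Compounds screened first at 25 uM in duplicate, with actives followed up in concentration-response; specific radioligand displacement from hybrid neuroglioma/blastoma cell membrane preparations measured by filter scintillation counting after 1 h, normalized to DMSO.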

[13] = target: rat Histamine Receptor (H3), Hrh3 (gene 85268) (UniProt Q9QYN8); assay: NVS_GPCR_rH3: NovaScreen (NVS) G Protein-Coupled Receptor Assay for rat Histamine Receptor (H3) (AID 2283303)
Procedure, shortened: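 Filter-binding radioligand competition on rat forebrain membranes, 1 h incubation; compounds screened at 25 µM in duplicate and followed in concentration series to 50 µM, loss of bound signal vs DMSO.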

[14] = target: rat Neurokinin-1 Receptor (NK1), Tacr1 (gene 24807) (UniProt P14600); assay: NVS_GPCR_rNK1: NovaScreen (NVS) G Protein-Coupled Receptor Assay for rat Neurokinin-1 Receptor (NK1) (AID 2283309)
Procedure, shortened: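 Competitive radioligand binding to NK1 in rat submaxillary membranes, 1 h incubation, filtration and scintillation read-out. Compounds first screened at 25 uM in duplicate, then concentration-response for actives; signal loss relative to DMSO.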

[15] = target: guinea pig Bradykinin Receptor B2 (BK2), BDKRB2 (gene 100135486) (UniProt O70526); assay: NVS_GPCR_gBK2: NovaScreen (NVS) G Protein-Coupled Receptor Assay for guinea pig Bradykinin Receptor B2 (BK2) (AID 2283292)
Procedure, shortened: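 Guinea pig ileum membrane preparation incubated 1 h with radioligand and test chemical; bound counts measured after filtration. Primary duplicate screening at 25 uM, then singleton concentration series with a 50 uM top dose; DMSO as baseline.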

[16] = target: mouse Cholecystokinin, CCK2 Receptor (CCKB), Cckbr (gene 12426) (UniProt P56481); assay: NVS_GPCR_mCKKBCentral: NovaScreen (NVS) G Protein-Coupled Receptor Assay for mouse Cholecystokinin, CCK2 Receptor (CCKB) (AID 2283293)
Procedure, shortened: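 Mouse forebrain membrane preparation incubated 2 h with chemical and radioligand; bound radioactivity counted after filtration. Single-concentration duplicate screen at 25 uM, then concentration series to 50 uM max for hits, DMSO as baseline.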

[17] = target: Metabotropic glutamate receptor 1 (Rattus norvegicus) (UniProt P23385); assay: NVS_GPCR_rmMGluR1: NovaScreen (NVS) G Protein-Coupled Receptor Assay for rat Glutamate Metabotropic Receptor 1 (MGluR1) (AID 2283305)
Metabotropic glutamate receptor 1 (Rattus norvegicus), sequence (P23385 whole entry, looked up): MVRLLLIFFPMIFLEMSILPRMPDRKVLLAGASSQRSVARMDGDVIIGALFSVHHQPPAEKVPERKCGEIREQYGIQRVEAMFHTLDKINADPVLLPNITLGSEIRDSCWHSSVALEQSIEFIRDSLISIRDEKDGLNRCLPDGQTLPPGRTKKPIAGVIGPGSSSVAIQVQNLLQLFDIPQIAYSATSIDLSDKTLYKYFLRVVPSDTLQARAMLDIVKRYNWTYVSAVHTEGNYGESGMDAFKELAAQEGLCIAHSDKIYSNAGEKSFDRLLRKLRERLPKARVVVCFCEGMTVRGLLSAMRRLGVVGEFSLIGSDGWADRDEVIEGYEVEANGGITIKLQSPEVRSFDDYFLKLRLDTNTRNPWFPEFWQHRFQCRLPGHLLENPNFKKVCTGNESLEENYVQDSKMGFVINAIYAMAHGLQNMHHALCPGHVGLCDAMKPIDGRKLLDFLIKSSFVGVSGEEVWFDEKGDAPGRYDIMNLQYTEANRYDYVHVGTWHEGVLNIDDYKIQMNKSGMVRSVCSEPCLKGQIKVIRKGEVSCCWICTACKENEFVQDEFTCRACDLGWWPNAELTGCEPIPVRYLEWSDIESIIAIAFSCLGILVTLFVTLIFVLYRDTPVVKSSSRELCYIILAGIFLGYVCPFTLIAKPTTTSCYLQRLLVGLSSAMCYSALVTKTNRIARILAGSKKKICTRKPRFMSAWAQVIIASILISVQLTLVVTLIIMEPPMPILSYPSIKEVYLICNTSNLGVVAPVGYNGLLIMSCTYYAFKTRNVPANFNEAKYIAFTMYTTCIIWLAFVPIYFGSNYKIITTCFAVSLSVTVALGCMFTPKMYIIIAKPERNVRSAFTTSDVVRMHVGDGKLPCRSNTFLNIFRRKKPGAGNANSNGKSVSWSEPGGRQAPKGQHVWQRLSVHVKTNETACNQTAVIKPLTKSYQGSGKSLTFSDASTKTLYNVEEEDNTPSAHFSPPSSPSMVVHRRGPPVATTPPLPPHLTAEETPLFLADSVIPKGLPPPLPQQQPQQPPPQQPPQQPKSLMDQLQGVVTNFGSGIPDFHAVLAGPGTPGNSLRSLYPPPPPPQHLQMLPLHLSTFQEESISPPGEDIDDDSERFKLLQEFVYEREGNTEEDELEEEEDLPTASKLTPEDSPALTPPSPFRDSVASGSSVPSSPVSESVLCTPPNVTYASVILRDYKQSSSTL
Procedure, shortened: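 Binding to native receptor from rat cerebellum extract, measured as displacement of a radioligand (scintillation counting, filter separation) after 1 hour. Compounds tested at 25 uM in duplicate, then titrated to a 50 uM maximum.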

[18] = target: rat Neurokinin-3 Receptor (NK3), Tacr3 (gene 24808) (UniProt P16177); assay: NVS_GPCR_rNK3: NovaScreen (NVS) G Protein-Coupled Receptor Assay for rat Neurokinin-3 Receptor (NK3) (AID 2283310)
rat Neurokinin-3 Receptor (NK3), Tacr3 (gene 24808), sequence (P16177 whole entry, looked up): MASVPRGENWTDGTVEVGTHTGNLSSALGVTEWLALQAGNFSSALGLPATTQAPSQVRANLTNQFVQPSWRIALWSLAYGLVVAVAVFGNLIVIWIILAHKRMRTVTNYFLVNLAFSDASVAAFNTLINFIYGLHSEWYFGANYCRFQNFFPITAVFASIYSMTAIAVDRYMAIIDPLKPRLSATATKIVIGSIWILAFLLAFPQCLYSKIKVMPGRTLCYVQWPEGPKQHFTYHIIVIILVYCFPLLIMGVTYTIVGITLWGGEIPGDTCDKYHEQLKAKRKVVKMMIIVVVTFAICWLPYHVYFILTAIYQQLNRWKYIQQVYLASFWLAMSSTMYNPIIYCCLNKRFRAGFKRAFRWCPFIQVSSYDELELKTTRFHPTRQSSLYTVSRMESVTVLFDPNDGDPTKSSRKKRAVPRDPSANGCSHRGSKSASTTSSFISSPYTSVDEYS
Procedure, shortened: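 Filter-based radioligand displacement on rat cortex membrane preparations, read by scintillation 2 h post-dose. Chemicals first tested in duplicate at 25 uM; actives followed up in concentration series with a 50 uM maximum.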

Structure (SMILES): CCCC(CCC)C(=O)O
- outcome [1]: inactive

Structure (SMILES): NC(=O)NN=Cc1ccc([N+](=O)[O-])o1
- outcome [2]: inactive

Structure (SMILES): CCCCCCCCCCCCCCO
- outcome [3]: inactive

Structure (SMILES): COCc1nnc(-c2ccc[n+]([O-])c2)n1-c1c(Cl)c(Cl)cc2[nH]c(=O)c(=O)[nH]c12
- outcome [4]: inactive

Structure (SMILES): C=CCc1cc(S(=O)(=O)c2ccc(O)c(CC=C)c2)ccc1O
- AC50 [5]: 20 µM (active)
- AC50 [4]: 7.68 µM (active)
- AC50 [3]: 4.83 µM (active)
- outcome [6]: inactive
- AC50 [7]: 16.1 µM (active)

Structure (SMILES): CCc1ccc(O)c(C(C)(C)C)c1
- outcome [8]: inactive
- outcome [9]: inactive

Structure (SMILES): CCCCCCCCCCCCCCCCOS(=O)(=O)O
- AC50 [3]: 4.11 µM (active)
- AC50 [6]: 12.5 µM (active)

Structure (SMILES): NC(=O)N1c2ccccc2C=Cc2ccccc21
- outcome [1]: inactive

Structure (SMILES): OC(Cn1cncn1)(Cn1cncn1)c1ccc(F)cc1F
- outcome [7]: inactive

Structure (SMILES): CC[C@H](C)C(=O)O[C@H]1C[C@H](O)C=C2C=C[C@H](C)[C@H](CC[C@@H](O)C[C@@H](O)CC(=O)O)[C@H]21
- outcome [10]: inactive

Structure (SMILES): O=C(O)c1ccc2c(c1)nc(C(=O)NC1CCN(C3CC3)CC1)n2Cc1cc(-c2ccc(Cl)s2)on1
- outcome [11]: inactive
- AC50 [12]: 3.26 µM (active)
- AC50 (Adra2b (gene 24174)): 395 nM (active)

Structure (SMILES): CCN(CC)C(=S)SSC(=S)N(CC)CC
- outcome [3]: inactive
- outcome [6]: inactive
- AC50 [13]: 16.2 µM (active)
- outcome [7]: inactive

Structure (SMILES): CCCOc1ccc(S(=O)(=O)N2CCN(CC)CC2)cc1-c1nc2c(CC)n(Cc3ccccn3)nc2c(=O)[nH]1
- AC50 [5]: 6.42 µM (active)
- AC50 [8]: 402 nM (active)
- AC50 [14]: 12.6 µM (active)

Structure (SMILES): CCCCCCCCCC
- outcome [5]: inactive
- outcome [4]: inactive
- outcome [3]: inactive
- outcome [15]: inactive
- outcome [16]: inactive
- outcome [6]: inactive
- outcome [1]: inactive
- outcome [17]: inactive
- outcome (Adra2b (gene 24174)): inactive
- outcome [18]: inactive

Structure (SMILES): O=S(=O)(O)c1ccc(N=Nc2c(O)ccc3cc(S(=O)(=O)O)ccc23)cc1
- AC50 [11]: 12.4 µM (active)
- outcome [8]: inactive

Structure (SMILES): C=CN1CCCC1=O
- outcome [3]: inactive

Structure (SMILES): CCCCCCCC/C=C\CCCCCCCC(=O)OC[C@@H](O)[C@H]1OC[C@H](O)[C@H]1O
- outcome [3]: inactive
- outcome (Adra2b (gene 24174)): inactive

Structure (SMILES): OCCOCCOCCO
- outcome [2]: inactive

Structure (SMILES): OCC(CO)(CO)CO
- outcome [18]: inactive

Structure (SMILES): CCCCN1C(=O)[C@@H]([C@H](O)C2CCCCC2)NC(=O)C12CCN(Cc1ccc(Oc3ccc(C(=O)O)cc3)cc1)CC2
- AC50 [17]: 9.81 µM (active)
- outcome [18]: inactive
